The values below come from PubChem BioAssay (NCATS).

Results filed as inconclusive are left out. A call without a number means that no potency is given here. Activity calls are given as the source filed them. Calls come from the whole dose curve; as a rule, active = well fitted curve in the direction sought with a large enough effect; inconclusive = small, poorly fitted or top-dose-only effect, or another doubt; inactive = no such curve, though single readings can be large; an effect the other way counts as inactive or inconclusive.

Chain of Rap guanine nucleotide exchange factor 3 (Homo sapiens) (O95398 whole entry, looked up): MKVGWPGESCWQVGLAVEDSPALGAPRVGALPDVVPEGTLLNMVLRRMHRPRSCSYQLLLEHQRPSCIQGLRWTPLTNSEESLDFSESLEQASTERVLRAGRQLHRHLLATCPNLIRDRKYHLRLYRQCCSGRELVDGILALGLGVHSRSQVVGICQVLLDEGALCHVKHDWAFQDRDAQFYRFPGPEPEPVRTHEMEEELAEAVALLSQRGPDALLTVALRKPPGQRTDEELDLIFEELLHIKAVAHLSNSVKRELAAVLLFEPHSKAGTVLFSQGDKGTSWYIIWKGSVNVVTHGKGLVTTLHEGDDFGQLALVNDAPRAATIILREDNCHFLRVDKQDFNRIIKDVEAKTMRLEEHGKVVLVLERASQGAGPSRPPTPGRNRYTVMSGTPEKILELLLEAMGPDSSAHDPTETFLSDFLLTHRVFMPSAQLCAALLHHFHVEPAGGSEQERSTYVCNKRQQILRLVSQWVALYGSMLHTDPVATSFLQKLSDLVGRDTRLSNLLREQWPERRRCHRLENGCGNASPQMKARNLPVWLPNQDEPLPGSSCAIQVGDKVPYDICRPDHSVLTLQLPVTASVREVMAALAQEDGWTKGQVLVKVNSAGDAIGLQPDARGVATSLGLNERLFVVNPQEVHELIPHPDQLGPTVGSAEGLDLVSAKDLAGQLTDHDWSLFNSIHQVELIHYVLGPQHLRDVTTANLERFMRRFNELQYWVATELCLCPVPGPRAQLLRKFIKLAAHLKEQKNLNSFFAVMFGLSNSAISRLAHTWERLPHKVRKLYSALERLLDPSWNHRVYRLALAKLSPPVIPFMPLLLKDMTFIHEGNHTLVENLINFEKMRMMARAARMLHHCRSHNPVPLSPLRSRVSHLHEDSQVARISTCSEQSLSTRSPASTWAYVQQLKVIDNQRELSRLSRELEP

The first experiment deals with Rap guanine nucleotide exchange factor 4 (Homo sapiens) (UniProt Q8WZA2). Nature of the experiment: Confirmatory qHTS for antagonist of cAMP-regulated guanine nucleotide exchange factor 4 (EPAC2) (AID 1645885). Note: nearly all actives have a fitted effect of over 25% in size. Note: potency is the fitted concentration of half-maximal effect. The conditions noted are these: EPAC2 Rap1B-BODIPY-GDP exchange fluorescence, biochemical; series mostly up to 12.7 µM. In general terms: qHTS replaces the single test concentration by a dilution series.
Chain of Rap guanine nucleotide exchange factor 4 (Homo sapiens) (Q8WZA2 whole entry, looked up): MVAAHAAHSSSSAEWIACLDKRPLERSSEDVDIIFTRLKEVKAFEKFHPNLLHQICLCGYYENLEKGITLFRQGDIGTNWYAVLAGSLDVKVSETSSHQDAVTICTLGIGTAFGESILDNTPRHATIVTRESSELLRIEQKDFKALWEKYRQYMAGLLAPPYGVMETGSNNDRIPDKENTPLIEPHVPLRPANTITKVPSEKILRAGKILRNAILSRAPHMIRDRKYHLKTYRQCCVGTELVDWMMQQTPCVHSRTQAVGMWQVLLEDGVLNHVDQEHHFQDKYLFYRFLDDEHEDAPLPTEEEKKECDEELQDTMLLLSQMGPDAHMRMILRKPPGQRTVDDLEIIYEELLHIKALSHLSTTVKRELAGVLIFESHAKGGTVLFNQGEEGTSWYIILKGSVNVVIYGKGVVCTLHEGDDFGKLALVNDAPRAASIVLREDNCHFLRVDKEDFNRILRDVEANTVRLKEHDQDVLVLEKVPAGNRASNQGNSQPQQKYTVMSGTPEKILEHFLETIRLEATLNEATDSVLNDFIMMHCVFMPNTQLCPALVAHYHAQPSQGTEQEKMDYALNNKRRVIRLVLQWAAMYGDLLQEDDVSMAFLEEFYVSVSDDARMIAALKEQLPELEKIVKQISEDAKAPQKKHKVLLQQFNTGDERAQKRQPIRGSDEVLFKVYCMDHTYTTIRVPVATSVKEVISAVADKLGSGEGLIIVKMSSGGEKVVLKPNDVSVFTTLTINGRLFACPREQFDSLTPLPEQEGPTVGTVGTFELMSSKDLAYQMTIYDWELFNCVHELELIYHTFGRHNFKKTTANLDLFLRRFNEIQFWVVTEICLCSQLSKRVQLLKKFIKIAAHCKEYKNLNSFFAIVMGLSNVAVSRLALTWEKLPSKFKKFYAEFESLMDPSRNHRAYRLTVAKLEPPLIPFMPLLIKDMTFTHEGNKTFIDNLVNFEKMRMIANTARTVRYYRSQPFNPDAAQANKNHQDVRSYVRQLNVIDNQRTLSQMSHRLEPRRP
As to `COC(=O)C1=C(C)N(c2ccc(OC)cc2)C(C)=C(C(=O)OC)C1c1ccccc1`, the Potency result is “inactive”.

On to `COc1ccc(C(=S)N2CCOCC2)cc1OC(=O)c1ccccc1Cl`, for which the Potency entry is “inactive”.

As to `O=C(CCn1c(=O)oc2ccccc21)N(Cc1ccccc1)c1ccccc1`, the Potency entry was “inactive”.

For the compound `Cc1nnc(N2CCC(C(=O)NC3CCCCC3)CC2)c2nn(-c3ccccc3)c(C)c12`, the Potency result was “inactive”.

As for `CN(C)c1ccc(/C=C/c2c3c(nc4ccccc24)CCCC3)cc1`, the Potency result is “inactive”.

`Cc1onc(-c2ccc3c(c2)OCO3)c1-c1ccc2[nH]ccc2c1`: the Potency entry is “inactive”.

As for `C=Nc1ccc(/C=C/c2ccnc3ccccc23)cc1`, the Potency result is “inactive”.

With `Nc1ncnc2c1nc(Sc1ccc(Cl)cc1)n2[C@@H]1O[C@@H]2COP(=O)(O)O[C@H]2[C@H]1O`, the Potency was 675 nM (active).

As for `Cc1ccc(NC(=O)N2CC3CCCN3c3ccccc32)cc1Cl` (stereo unspecified), the Potency result is “inactive”.

In the case of `CCCCN(CCC#N)c1ccc(/C=C/c2ccnc3ccccc23)cc1`, the Potency result is “inactive”.

As to `CN(C)c1ccc(/C=C/c2sc3ccccc3[n+]2CCCCBr)cc1`, the Potency entry was “inactive”.

Turning to `COc1cccc(-c2nc(N3CCN(c4ccccc4)CC3)c3ccccc3n2)c1O`, the Potency result was “inactive”.

Consider `O=C(NCc1ccccc1F)c1ccc(CN2CC(=O)N3CCCCC3C2=O)cc1` (stereo unspecified), for which the Potency result was “inactive”.

`CSc1ccc(S(=O)(=O)NCC(=O)OCC(=O)N(C)Cc2ccccc2)cc1[N+](=O)[O-]`: the Potency entry is “inactive”.

Take `COc1ccc([N+](=O)[O-])cc1-c1nc2ccccc2nc1-c1ccccc1`: the Potency was 30.1 nM (active).

As to `CCCCN(CCCC)c1ccc(/C=C/c2ccnc3ccccc23)cc1`, the Potency result was “inactive”.

Another experiment has as its target Rap guanine nucleotide exchange factor 3 (Homo sapiens) (UniProt O95398). The experiment can be described thus: Counterscreen qHTS for antagonist of cAMP-regulated guanine nucleotide exchange factor 3 (EPAC1) (AID 1645888).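 Note: fluorescence loss as bound BODIPY-GDP is released from Rap1B.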 The conditions noted are these: Rap1B-BODIPY-GDP nucleotide exchange, fluorescence; series mostly up to 154 µM. The procedure, abridged: (§1)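 Measured: fluorescence of BODIPY-GDP bound to Rap1B, which falls as exchange proceeds. Conditions include 50 uM competing GDP, 5 and 30 min reads, and a later cAMP challenge for antagonist detection.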
On the technique in general: Counterscreens check selectivity or assay interference.
Regarding `COC(=O)C1=C(C)N(c2ccc(OC)cc2)C(C)=C(C(=O)OC)C1c1ccccc1`, the Potency entry was “inactive”.

For `Cc1nnc(N2CCC(C(=O)NC3CCCCC3)CC2)c2nn(-c3ccccc3)c(C)c12`, the Potency entry is “inactive”.

`Nc1ncnc2c1nc(Sc1ccc(Cl)cc1)n2[C@@H]1O[C@@H]2COP(=O)(O)O[C@H]2[C@H]1O`: the Potency result was “inactive”.

Take `Cc1ccc(NC(=O)N2CC3CCCN3c3ccccc32)cc1Cl` (stereo unspecified): the Potency entry was “inactive”.

As to `O=C(NCc1ccccc1F)c1ccc(CN2CC(=O)N3CCCCC3C2=O)cc1` (stereo unspecified), the Potency entry was “inactive”.

Regarding `COc1ccc([N+](=O)[O-])cc1-c1nc2ccccc2nc1-c1ccccc1`, the Potency result is “inactive”.

For the next experiment the target is unchanged. The experiment can be described thus: Counterscreen qHTS for agonist of cAMP-regulated guanine nucleotide exchange factor 3 (EPAC1) (AID 1645889). Note: nearly all actives have a fitted effect of over 40% in size. Note: potency is the fitted concentration of half-maximal effect. Particulars: EPAC1 Rap1B-BODIPY-GDP exchange, fluorescence; series mostly up to 154 µM. The procedure, abridged: as §1
`CCOC(=O)C1(Cc2ccccc2)C(=O)Nc2ccccc21` (stereo unspecified): the activation was 32.7% [at 30.8 µM] (inactive).

Turning to `COc1ccc(OC)c(/C=C/c2ccnc3ccccc23)c1`, the activation is 14.1% [at 30.8 µM] (inactive).

In the case of `CN(C)c1ccc2nc3c(=O)[nH]c(=O)nc-3n(CC(O)C(O)C(O)CO)c2c1` (stereo unspecified), the Potency was 11200 nM (active).

As for `Oc1ccc2ccccc2c1-c1sc(Nc2ccccc2)n[n+]1-c1ccc(F)cc1`, the Potency result is “inactive”.

Take `O=C1C=C(c2ccccc2)C(c2ccccc2)C1` (stereo unspecified): the Potency result was “inactive”.

For `COc1ccc2c(c1)CCC1(C)CC(=O)C(Br)=C21` (stereo unspecified), the Potency entry was “inactive”.

In the case of `O=C(O)/C(CC(=O)c1ccc(Cl)cc1)=N/Nc1ccc([N+](=O)[O-])cc1[N+](=O)[O-]`, the Potency entry was “inactive”.

With `COc1ccc(/C=C2/C(=O)N(CC3CCCO3)C(=S)N2C)c(OC)c1` (stereo unspecified), the Potency result is “inactive”.

Turning to `COc1ccc(NS(=O)(=O)c2cc(N)ccc2N2CCCCC2)cc1`, the Potency result is “inactive”.

In the case of `COc1cc(Br)cc(C(=O)N2CCc3ccccc32)c1OC`, the Potency result is “inactive”.

For the compound `O=C(CN1CCCCC1)Nc1cc(Cl)ccc1Oc1ccccc1`, the Potency entry is “inactive”.

For `O=c1cc2oc3cc(O)c(O)cc3c(-c3ccccc3[N+](=O)[O-])c-2cc1O`, the Potency entry is “inactive”.

As to `O=C(c1ccco1)N1N=C2CCCCCC2C1(O)C(F)(F)F` (stereo unspecified), the Potency entry was “inactive”.

With `CCOC(=O)C(Cc1ccc(Cl)cc1Cl)c1ccno1` (stereo unspecified), the Potency entry is “inactive”.

Take `C=CCn1c(SCc2cc([N+](=O)[O-])cc3c2OCOC3)nc2cc(C(=O)O)ccc2c1=O`: the Potency result was “inactive”.

For `COC(=O)c1cc(C(=O)OC)n(Cc2ccc(F)cc2)c1C`, the Potency result is “inactive”.

Turning to `CC(=O)NC(c1ccc(Cl)cc1)c1ccc2cccnc2c1O` (stereo unspecified), the activation was 6.93% [at 30.8 µM] (inactive).

Take `COc1ccc(C2CC2/C(=N/O)c2ccccn2)cc1` (stereo unspecified): the Potency result was “inactive”.

Regarding `NS(=O)(=O)c1cccc(Nc2nc3ccccc3nc2NS(=O)(=O)c2ccc(Cl)cc2)c1`, the Potency result was “inactive”.
